For 13 targets, log2 fold change results are on record in the supplement of paper PMC10849652.

Of roughly 8,800 targets only a part is listed; those with a hit were picked by preference. About 0.5% of all pairs of compound and target were hits. A number with no mark means an inactive call.

Holding throughout (experiment): log2 fold change, soluble protein after heating vs DMSO (PISA); higher = thermal stabilisation; K562 lysate, 10 uM; active = over 0.2 and 3.5 SD of the protein, either way, in both replicates (recomputed)
Compound in assay [1]: Cc1cn(-c2cc(NC(=O)c3ccc(C)c(Nc4nccc(-c5cccnc5)n4)c3)cc(C(F)(F)F)c2)cn1 [nilotinib]
In outline: (§1)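 Dounce homogenisation of K562 pellets in PBS pH 7.4 with 1 mM MgCl2 produced a crude extract, used at 1 mg/mL protein. Exposure to 10 μM compound lasted 30 min, and aliquots were then heated for 3 min across 48°C-58°C, pooled and brought to 0.5% NP-40 at 4°C. The supernatant after 21,000xg for 90 min was quantified by TMTpro 16plex LC-MS/MS with channel sums equalised. Duplicate values are given as log-two fold change in thermal stability relative to solvent controls.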

Compound in assay [2]: Cc1nc(Nc2n[nH]c3c2CN(C(=O)N[C@H](CN(C)C)c2ccccc2)C3(C)C)c2sccc2n1
In outline:
as §1

Compound in assay [3]: Cc1ncc(-c2ccnc(Nc3ccc(S(C)(=O)=O)cc3)n2)n1C(C)C
In outline: as §1

Compound in assay [4]: Cn1cncc1[C@@](N)(c1ccc(Cl)cc1)c1ccc2c(c1)c(-c1cccc(Cl)c1)cc(=O)n2C [tipifarnib]
In outline: as §1

Compound in assay [5]: CS(=O)(=O)CCNCc1ccc(-c2ccc3ncnc(Nc4ccc(OCc5cccc(F)c5)c(Cl)c4)c3c2)o1 [lapatinib]
A digest of the protocol:
as §1

Compound in assay [6]: C[C@@H](Oc1cc(-c2cnn(C3CCNCC3)c2)cnc1N)c1c(Cl)ccc(F)c1Cl [crizotinib]
In outline:
as §1

Compound in assay [7]: C[C@H](C1=CC=C(C=C1)C(=O)NC2=C3C=CNC3=NC=C2)N
In outline: as §1

Compound in assay [8]: C[C@H](Nc1ncnc2nc[nH]c12)c1cc2cccc(Cl)c2c(=O)n1-c1ccccc1 [duvelisib]
A digest of the protocol: as §1

Compound in assay [9]: Cc1cc(Nc2cc(CN3CCOCC3)c3nc(C)c(Cc4ccc(Cl)cc4F)n3n2)n[nH]1 [gandotinib]
A digest of the protocol:
as §1

Compound in assay [10]: Cc1ccc(-n2nc(C(C)(C)C)cc2NC(=O)Nc2ccc(OCCN3CCOCC3)c3ccccc23)cc1 [doramapimod]
A digest of the protocol: as §1

Compound in assay [11]: Cc1cccc(CC(=O)N2CCc3c2ccc(-c2cn(C)c4ncnc(N)c24)c3F)n1
A digest of the protocol: as §1

Compound in assay [12]: Cc1nc(Nc2ncc(C(=O)Nc3c(C)cccc3Cl)s2)cc(N2CCN(CCO)CC2)n1 [dasatinib]
In outline:
as §1

Compound in assay [13]: Cn1cc(-c2ccc3c(c2)CCN3C(=O)Cc2cccc(C(F)(F)F)c2)c2c(N)ncnc21
In outline: as §1

Compound in assay [14]: Cn1cc(CNCC2CCN(c3ncc(C(=O)NO)cn3)CC2)c2ccccc21 [quisinostat]
In outline: as §1

Compound in assay [15]: NC(=O)Nc1cc(-c2cccc(F)c2)sc1C(=O)N[C@H]1CCCNC1
In outline:
as §1

Compound in assay [16]: NC(=O)c1cnc(N[C@@H]2CCCC[C@@H]2N)nc1Nc1cccc(-n2nccn2)c1
A digest of the protocol: as §1

Compound in assay [17]: NC1(c2ccc(-c3nc4ccn5c(=O)[nH]nc5c4cc3-c3ccccc3)cc2)CCC1
A digest of the protocol: as §1

Compound in assay [18]: Cc1cc(Nc2cc(N3CCN(C)CC3)nc(Sc3ccc(NC(=O)C4CC4)cc3)n2)n[nH]1 [tozasertib]
A digest of the protocol: as §1

Compound in assay [19]: CS(=O)(=O)N1CCN(Cc2cc3nc(-c4cccc5[nH]ncc45)nc(N4CCOCC4)c3s2)CC1 [pictilisib]
In outline:
as §1

Compound in assay [20]: Cc1ccc(NC(=O)c2ccc(CN3CC[C@H](N(C)C)C3)c(C(F)(F)F)c2)cc1Nc1nccc(-c2cncnc2)n1 [bafetinib]
In outline: as §1

UniProt Q9NP59, sequence (Q9NP59 whole entry, looked up): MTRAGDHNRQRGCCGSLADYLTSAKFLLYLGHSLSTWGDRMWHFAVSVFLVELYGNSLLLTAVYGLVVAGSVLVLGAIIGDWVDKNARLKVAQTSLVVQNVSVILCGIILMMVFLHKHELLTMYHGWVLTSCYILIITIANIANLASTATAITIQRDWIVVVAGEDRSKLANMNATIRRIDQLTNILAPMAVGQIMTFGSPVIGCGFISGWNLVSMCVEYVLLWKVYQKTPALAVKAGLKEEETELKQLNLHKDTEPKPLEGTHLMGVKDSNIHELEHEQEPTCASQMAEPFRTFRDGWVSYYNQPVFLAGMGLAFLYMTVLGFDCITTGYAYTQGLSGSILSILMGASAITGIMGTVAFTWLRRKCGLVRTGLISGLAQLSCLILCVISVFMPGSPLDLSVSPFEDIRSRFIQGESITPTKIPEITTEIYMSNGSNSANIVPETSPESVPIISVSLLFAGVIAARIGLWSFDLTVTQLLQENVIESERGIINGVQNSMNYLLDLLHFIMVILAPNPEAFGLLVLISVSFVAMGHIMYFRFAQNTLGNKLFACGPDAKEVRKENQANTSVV
UniProt Q8TAD8, sequence (Q8TAD8 whole entry, looked up): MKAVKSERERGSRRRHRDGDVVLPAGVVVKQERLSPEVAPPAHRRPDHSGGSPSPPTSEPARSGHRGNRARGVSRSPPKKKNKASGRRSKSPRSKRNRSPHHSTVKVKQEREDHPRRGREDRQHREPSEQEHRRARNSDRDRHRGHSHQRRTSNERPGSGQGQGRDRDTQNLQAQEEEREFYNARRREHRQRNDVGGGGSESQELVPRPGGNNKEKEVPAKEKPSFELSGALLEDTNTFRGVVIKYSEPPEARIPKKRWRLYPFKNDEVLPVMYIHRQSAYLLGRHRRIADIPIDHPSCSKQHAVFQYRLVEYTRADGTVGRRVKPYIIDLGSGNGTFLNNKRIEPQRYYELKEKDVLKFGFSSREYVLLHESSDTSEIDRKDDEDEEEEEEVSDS
UniProt Q9UEE5, sequence (Q9UEE5 whole entry, looked up): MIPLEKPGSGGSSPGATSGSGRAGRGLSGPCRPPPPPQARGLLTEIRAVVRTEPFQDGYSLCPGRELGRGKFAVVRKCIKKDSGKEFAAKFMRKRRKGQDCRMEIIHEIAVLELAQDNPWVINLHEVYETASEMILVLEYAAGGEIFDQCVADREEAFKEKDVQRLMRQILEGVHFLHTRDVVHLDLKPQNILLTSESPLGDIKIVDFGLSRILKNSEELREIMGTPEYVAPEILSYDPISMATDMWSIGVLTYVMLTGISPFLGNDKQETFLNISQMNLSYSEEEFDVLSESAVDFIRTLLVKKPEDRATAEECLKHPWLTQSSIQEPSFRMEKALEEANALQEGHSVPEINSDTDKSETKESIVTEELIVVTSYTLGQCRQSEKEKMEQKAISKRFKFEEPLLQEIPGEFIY
UniProt P12931, sequence (P12931 whole entry, looked up): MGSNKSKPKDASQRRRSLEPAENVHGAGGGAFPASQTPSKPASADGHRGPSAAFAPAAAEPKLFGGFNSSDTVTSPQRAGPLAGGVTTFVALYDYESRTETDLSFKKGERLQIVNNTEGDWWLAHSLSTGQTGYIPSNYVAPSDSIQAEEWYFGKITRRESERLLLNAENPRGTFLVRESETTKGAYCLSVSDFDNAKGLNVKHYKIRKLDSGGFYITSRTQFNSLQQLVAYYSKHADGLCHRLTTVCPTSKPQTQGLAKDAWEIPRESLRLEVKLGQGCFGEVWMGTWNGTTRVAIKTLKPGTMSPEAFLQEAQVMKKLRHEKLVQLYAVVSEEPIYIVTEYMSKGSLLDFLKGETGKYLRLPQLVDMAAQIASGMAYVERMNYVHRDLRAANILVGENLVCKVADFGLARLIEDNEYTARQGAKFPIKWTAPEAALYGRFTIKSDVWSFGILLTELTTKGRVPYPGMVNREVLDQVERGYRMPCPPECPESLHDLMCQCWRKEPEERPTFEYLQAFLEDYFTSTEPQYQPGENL
UniProt O00161, sequence (O00161 whole entry, looked up): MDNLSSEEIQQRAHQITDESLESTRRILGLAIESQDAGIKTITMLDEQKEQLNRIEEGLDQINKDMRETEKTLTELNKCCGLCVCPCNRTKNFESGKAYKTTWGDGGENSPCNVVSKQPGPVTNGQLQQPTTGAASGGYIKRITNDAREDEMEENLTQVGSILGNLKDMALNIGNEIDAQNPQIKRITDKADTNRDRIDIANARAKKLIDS
UniProt Q15464, sequence (Q15464 whole entry, looked up): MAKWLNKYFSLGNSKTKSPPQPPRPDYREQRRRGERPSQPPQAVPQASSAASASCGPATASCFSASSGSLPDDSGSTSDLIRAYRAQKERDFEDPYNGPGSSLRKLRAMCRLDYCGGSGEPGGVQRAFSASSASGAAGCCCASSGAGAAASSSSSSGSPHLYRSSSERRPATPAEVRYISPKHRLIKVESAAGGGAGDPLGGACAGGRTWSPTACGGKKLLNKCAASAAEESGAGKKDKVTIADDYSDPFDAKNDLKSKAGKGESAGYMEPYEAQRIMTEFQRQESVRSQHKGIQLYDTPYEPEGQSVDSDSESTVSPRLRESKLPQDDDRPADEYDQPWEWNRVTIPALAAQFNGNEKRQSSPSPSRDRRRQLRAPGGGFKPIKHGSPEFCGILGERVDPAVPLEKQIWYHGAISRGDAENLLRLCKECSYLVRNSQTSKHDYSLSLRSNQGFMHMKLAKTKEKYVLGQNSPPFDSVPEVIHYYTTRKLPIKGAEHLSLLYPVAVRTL
UniProt Q96BD0, sequence (Q96BD0 whole entry, looked up): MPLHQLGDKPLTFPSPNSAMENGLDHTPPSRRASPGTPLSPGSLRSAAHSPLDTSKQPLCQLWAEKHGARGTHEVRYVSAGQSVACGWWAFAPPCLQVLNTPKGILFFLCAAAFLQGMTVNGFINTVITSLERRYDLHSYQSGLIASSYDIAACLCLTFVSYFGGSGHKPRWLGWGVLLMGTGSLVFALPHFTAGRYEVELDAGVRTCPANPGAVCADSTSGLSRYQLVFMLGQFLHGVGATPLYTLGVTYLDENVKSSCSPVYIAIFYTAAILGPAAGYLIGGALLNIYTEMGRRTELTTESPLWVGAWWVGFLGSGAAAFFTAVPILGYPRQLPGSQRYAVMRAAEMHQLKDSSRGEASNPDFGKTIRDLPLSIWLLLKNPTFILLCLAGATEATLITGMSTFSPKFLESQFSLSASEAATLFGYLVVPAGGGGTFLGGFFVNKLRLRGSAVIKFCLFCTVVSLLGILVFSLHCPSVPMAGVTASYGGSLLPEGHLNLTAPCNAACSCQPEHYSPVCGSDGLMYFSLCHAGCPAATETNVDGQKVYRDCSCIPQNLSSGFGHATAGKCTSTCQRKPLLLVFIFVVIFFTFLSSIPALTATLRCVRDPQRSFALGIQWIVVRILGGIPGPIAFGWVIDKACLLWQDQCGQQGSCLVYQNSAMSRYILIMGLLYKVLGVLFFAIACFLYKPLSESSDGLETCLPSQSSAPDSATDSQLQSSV
UniProt Q8IVJ1, sequence (Q8IVJ1 whole entry, looked up): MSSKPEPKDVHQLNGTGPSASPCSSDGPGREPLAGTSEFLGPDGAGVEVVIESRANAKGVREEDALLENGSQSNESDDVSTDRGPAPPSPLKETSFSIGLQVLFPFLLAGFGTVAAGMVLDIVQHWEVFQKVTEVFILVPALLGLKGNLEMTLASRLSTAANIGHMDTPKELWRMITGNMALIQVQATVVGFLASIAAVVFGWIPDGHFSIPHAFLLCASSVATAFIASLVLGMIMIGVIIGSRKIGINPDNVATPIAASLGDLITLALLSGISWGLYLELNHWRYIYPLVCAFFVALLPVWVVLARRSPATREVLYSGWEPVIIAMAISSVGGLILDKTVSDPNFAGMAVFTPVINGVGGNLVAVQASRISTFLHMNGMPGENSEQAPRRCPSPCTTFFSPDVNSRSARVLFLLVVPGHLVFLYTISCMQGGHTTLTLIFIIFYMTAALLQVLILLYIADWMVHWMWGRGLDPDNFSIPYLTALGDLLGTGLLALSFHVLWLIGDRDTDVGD
UniProt Q13487, sequence (Q13487 whole entry, looked up): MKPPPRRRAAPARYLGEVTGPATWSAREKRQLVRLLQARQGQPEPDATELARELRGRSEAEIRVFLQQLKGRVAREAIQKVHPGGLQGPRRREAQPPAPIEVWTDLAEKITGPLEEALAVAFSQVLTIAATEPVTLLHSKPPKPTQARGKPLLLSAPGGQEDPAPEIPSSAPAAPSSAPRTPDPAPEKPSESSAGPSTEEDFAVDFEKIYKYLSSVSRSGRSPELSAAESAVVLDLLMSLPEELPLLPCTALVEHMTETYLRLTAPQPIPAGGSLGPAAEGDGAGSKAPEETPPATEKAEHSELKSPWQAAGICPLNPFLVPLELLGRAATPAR
UniProt O60906, sequence (O60906 whole entry, looked up): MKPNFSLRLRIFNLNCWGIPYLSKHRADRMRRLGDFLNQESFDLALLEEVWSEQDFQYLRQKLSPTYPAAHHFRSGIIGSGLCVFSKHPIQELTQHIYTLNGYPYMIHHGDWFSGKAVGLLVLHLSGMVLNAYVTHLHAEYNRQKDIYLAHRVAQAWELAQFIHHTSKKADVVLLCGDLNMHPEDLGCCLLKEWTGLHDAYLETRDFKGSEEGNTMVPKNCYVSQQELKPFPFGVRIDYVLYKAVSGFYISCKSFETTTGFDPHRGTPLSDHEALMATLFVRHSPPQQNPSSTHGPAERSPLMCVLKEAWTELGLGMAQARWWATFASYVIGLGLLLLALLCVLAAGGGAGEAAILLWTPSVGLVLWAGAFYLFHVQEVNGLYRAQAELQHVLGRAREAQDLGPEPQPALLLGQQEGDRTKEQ

In the case of SNIP1 (UniProt Q8TAD8), the log2 fold change in assay [1] is -0.1; in [2] it was 0.037; in assay [3], -0.078; in [4], -0.149.

On to SHB (UniProt Q15464), for which the log2 fold change is -0.07 in assay [5]; -0.044 in assay [6]; -0.305 in assay [7]; -0.034 in assay [8]; 0.186 in assay [9]; 0.028 in assay [10]. In addition, the log2 fold change in [11] is -0.129; in [12], 0.05; in [13], 0.004; in assay [14], 0.072; in [15], -0.026; in assay [16] it was -0.02. The log2 fold change in [17] is -0.01.

SNRPD2 (UniProt K7EJB5): the log2 fold change in [5] was 0.005; in assay [6], -0.202; in [8], 0.014; in assay [18], 0.051; in [10], 0.105; in assay [1], -0.081. For the same target, the log2 fold change was 0.005 in assay [2]; -0.026 in [12]; -0.094 in assay [3]; -0.084 in assay [13]; -0.267 in assay [14]; -0.075 in [4]. The log2 fold change is -0.082 in assay [15], 0.044 in assay [16] and 0 in assay [17].

Take SLC40A1 (UniProt Q9NP59): the log2 fold change was -0.019 in assay [5]; 0.111 in assay [6]; -0.164 in [7]; 0.099 in [8]; 0.054 in assay [9]; -0.035 in assay [18]. In addition, the log2 fold change in [10] was -0.056; in assay [11] it was 0.018; in assay [1] it was 0.009; in assay [2], 0.131; in assay [12], -0.077; in [3], 0.015. Also, the log2 fold change in [13] was -0.02; in assay [14], -0.079; in assay [4] it was -0.118; in [15], 0.167; in assay [16] it was -0.035; in assay [17], -0.185.

Consider SMPD2 (UniProt O60906), for which the log2 fold change in [5] was 0.015; in assay [7], 0.106; in assay [8], 0.107; in [9], -0.051; in [18] it was -0.031; in assay [11] it was 0.03. In addition, the log2 fold change in [12] is -0.169; in [13], -0.102; in assay [16] it was 0.029; in assay [17], 0.069.

With SNAP23 isoform 2 (UniProt O00161), the log2 fold change in [5] is 0.075; in [7], 0.188; in assay [9] it was -0.054; in [18], -0.185; in [11], -0.163; in assay [1], 0.011. Further, the log2 fold change in assay [2] was -0.041; in [3] it was -0.054; in assay [4], -0.016; in [16], 0.046; in assay [17], -0.116.

On to SMC4 (UniProt C9JJ64), for which the log2 fold change is 0.006 in assay [19] and -0.251 in [20].

In the case of SLCO4A1 (UniProt Q96BD0), the log2 fold change in [19] was -0.687 (active); in [7], 0.016; in assay [9] it was 0.062; in [20], -0.334; in assay [11] it was 0.012; in [1], -0.006. In addition, the log2 fold change in assay [2] is 0.044; in assay [3], 0.008; in assay [4], 0.076.

Turning to SRC isoform 2 (UniProt P12931), the log2 fold change was -0.001 in [5]; -0.078 in assay [19]; 0.151 in [7]; 0.001 in assay [8]; 0.061 in assay [9]; 0.098 in [18]. For the same target, the log2 fold change in [20] was -0.153; in assay [11], -0.015; in assay [13] it was -0.023; in assay [16] it was 0.015; in assay [17], 0.012.

Turning to STK17A (UniProt Q9UEE5), the log2 fold change is 0.315 in assay [7]; -0.001 in [9]; -0.197 in assay [11]; 0.076 in assay [1]; 0.188 in assay [2]; 0.249 in [3]. The log2 fold change in [4] was -0.387.

Consider SMARCA4 isoform 4 (UniProt P51532), for which the log2 fold change in [5] was -0.072; in assay [6] it was 0; in [7], 0.024; in [8], -0.068; in assay [9], -0.007; in assay [18], 0.136. The log2 fold change in [10] is -0.048; in assay [11], -0.012; in [1], -0.244; in assay [2] it was -0.219; in assay [12], -0.037; in assay [3] it was 0.037. Also, the log2 fold change in [13] is 0.035; in assay [14], -0.081; in [4], 0.239; in [15], 0.16; in assay [16] it was -0.042; in assay [17], 0.05.

Regarding SNAPC2 (UniProt Q13487), the log2 fold change in [19] is 0.08; in [6], -0.007; in [7], 0.024; in assay [8] it was -0.129; in [9], 0.01; in [10], 0.03. For the same target, the log2 fold change is -0.537 in assay [20]; -0.033 in assay [11]; 0.066 in [1]; 0 in assay [2]; -0.24 in [12]; -0.067 in assay [3]. For the same target, the log2 fold change was -0.122 in assay [13]; -0.021 in assay [14]; -0.106 in assay [4]; 0.029 in assay [15]; 0 in assay [17].

Regarding SLC41A1 (UniProt Q8IVJ1), the log2 fold change in [5] was -0.059; in [6] it was 0.141; in assay [7] it was -0.09; in [9], 0.136; in assay [18], -0.016; in assay [10], 0.01. Further, the log2 fold change is 0.113 in [11]; -0.009 in assay [1]; 0.012 in assay [2]; 0.07 in assay [3]; 0.23 in assay [14]; -0.02 in assay [4]. The log2 fold change was -0.003 in assay [15], 0.014 in assay [16] and 0.055 in [17].
